According to the supplement of paper PMC5919970:
Counter-ions that a name gives are not always drawn. Over roughly 2,000 compounds, “fractional viability relative to vehicle” has its median near 0.91; the lowest 2% begin near 0.045. Many of the other results were omitted from the sample, so the lowest values are more common in it than they were.

Tested on: TYKNU
Assay: fractional viability relative to vehicle; TYKNU is a high-grade serous ovarian cancer line; higher = less growth inhibition
Details: 72 h
Summary of the method: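 Drug treatment lasted 72 h, with cells grown at 37 °C in 5% CO2 in RPMI 1640 supplemented with 10% FBS. Beforehand, TYKNU control cells or their lentiCRISPRv2 knockout derivatives had been seeded at 500 cells per well into drug-stamped 384-well plates carrying a ~2100-compound library at 2 or 10 μM, in duplicate. Viability came from Cell Titer Glo luminescence, with averaged duplicate treatment wells normalised to duplicate control wells in the same plate position.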

[1] = 2uM, genotype: DNM1L knockout (sgDNM1L #1)
[2] = 2uM, genotype: sgCTRLA1 (non-targeting control)
[3] = 10uM, genotype: DNM1L knockout (sgDNM1L #1)
[4] = 10uM, genotype: sgCTRLA1 (non-targeting control)

SMILES | fractional viability [1] | fractional viability [2] | fractional viability [3] | fractional viability [4]
N[C@H]1CC[C@H](N[C@@H]2C[C@H]2c2ccccc2)CC1 | 0.777 | 0.909 | 0.758 | 0.712
Cc1cc(OCc2nnc(SC3CCCC3)n2-c2cccnc2)ccc1-c1ccc(S(C)(=O)=O)cc1 | 0.545 | 0.46 | 0.0437 | 0.0922
CC(C)[C@H](O)C(=O)N[C@@H](C)C(=O)N[C@@H]1C(=O)N(C)CCc2ccccc21 | 1.04 | 1.25 | 0.949 | 1.15
Cc1ccc(S(=O)(=O)c2ccc([N+](=O)[O-])o2)cc1 | 0.0323 | 0.012 | 0.0126 | 0.00867
NC(=O)c1ccc(-c2nc(-c3ccccn3)c(-c3ccc4c(c3)OCO4)[nH]2)cc1 | 1.32 | 1.08 | 1.16 | 0.957
COc1ccccc1OCC(O)COC(N)=O (stereo unspecified) [Methocarbamol] | 1.02 | 1.16 | 0.9 | 1
O=C(NC[C@H](O)CO)c1ccncc1Nc1ccc(I)cc1F | 0.333 | 0.318 | 0.212 | 0.205
CCCSc1nc(N[C@@H]2C[C@H]2c2ccc(F)c(F)c2)c2nnn([C@@H]3C[C@H](OCCO)[C@@H](O)[C@H]3O)c2n1 [Ticagrelor] | 0.944 | 1.12 | 0.492 | 0.903
CCN(CC)C(=S)SSC(=S)N(CC)CC [Disulfiram] | 0.456 | 0.291 | 0.0708 | 0.0241
CC(=O)N1c2ccc(-c3ccc(C(=O)O)cc3)cc2[C@H](Nc2ccc(Cl)cc2)C[C@@H]1C | 0.281 | 0.395 | 0.237 | 0.208
CNCc1ccc(C)c(NC(=O)c2ccc(Nc3nc(-c4ccccc4)c4ccccc4n3)cc2)c1 | 0.752 | 1.03 | 0.0487 | 0.0706
Cc1cc(Nc2ccc(NC(=O)c3ccc(Nc4ccnc5ccccc45)cc3)cc2)nc(N)n1 | 0.0197 | 0.0121 | 0.0121 | 0.00969
CC(=O)Nc1ccc(C(=O)Nc2ccccc2N)cc1 [CI994 (Tacedinaline)] | 0.966 | 0.965 | 0.456 | 0.675
COc1cc(OC)c2c(=O)[nH]c(-c3cc(C)c(OCCO)c(C)c3)nc2c1 | 1.15 | 1.12 | 0.973 | 1.03
CN(C)CCNC(=O)c1cccn2c(=O)c3cc4ccccc4cc3nc12 | 0.389 | 0.417 | 0.107 | 0.0609
C=CC(=O)Nc1cccc(Nc2nc(Nc3ccc(OCCOC)cc3)ncc2F)c1 | 0.626 | 0.721 | 0.273 | 0.297
Cc1cnc(Nc2ccc(N3CCN(C)CC3)cc2)nc1Nc1cccc(S(=O)(=O)NC(C)(C)C)c1 | 0.363 | 0.472 | 0.0682 | 0.0804
Cc1cnc(Nc2ccc(OCCN3CCCC3)cc2)nc1Nc1cccc(S(=O)(=O)NC(C)(C)C)c1 | 0.352 | 0.378 | 0.0362 | 0.0573
Cc1nc(Nc2cnn(C3CCNCC3)c2)nc2c1N(C)C(=O)c1cc3ccccc3cc1N2C | 0.723 | 0.802 | 0.376 | 0.51
CCN(CC)CCOc1ccc(C(=C(Cl)c2ccccc2)c2ccccc2)cc1 [Clomifene citrate] | 0.751 | 1.08 | 0.178 | 0.479

SMILES | fractional viability [1] | fractional viability [2] | fractional viability [3] | fractional viability [4]
O=S(=O)(NCCSSCCNS(=O)(=O)c1cc(Cl)ccc1Cl)c1cc(Cl)ccc1Cl | 0.891 | 0.899 | 0.197 | 0.43
Cc1cc(Nc2ncc(Cl)c(Nc3ccccc3S(=O)(=O)C(C)C)n2)c(OC(C)C)cc1C1CCNCC1 | 0.612 | 0.403 | 0.026 | 0.0128
CN1CCN(Cc2ccc(Nc3ncc(Cl)c(Nc4ccccc4S(=O)(=O)N(C)C)n3)cc2)CC1 | 0.22 | 0.229 | 0.234 | 0.18
O=C(O)c1cc2cccc([N+](=O)[O-])c2[nH]1 | 0.859 | 1.09 | 0.957 | 0.802
CCCCNc1ncc2c(-c3ccc(CN4CCN(C)CC4)cc3)cn([C@H]3CC[C@H](O)CC3)c2n1 | 0.322 | 0.41 | 0.0773 | 0.0599
C=CCc1cccc(/C=N/NC(=O)CN2CCN(Cc3ccccc3)CC2)c1O | 0.604 | 0.671 | 0.277 | 0.27
Cc1[nH]nc2ccc(-c3cncc(OC[C@@H](N)Cc4ccccc4)c3)cc12 | 0.23 | 0.212 | 0.137 | 0.0399
CC[C@H]1OC(=O)C[C@@H](O)[C@H](C)[C@@H](O[C@@H]2O[C@H](C)[C@@H](O)[C@H](N(C)C)[C@H]2O)[C@@H](CCN2C[C@H](C)C[C@H](C)C2)C[C@@H](C)C(=O)/C=C/C(C)=C/[C@@H]1CO[C@@H]1O[C@H](C)[C@@H](O)[C@@H](OC)[C@H]1OC [Tilmicosin] | 2.22 | 1.13 | 1.49 | 1.11
CC(/C=C1\SC(=S)N(CC(=O)O)C1=O)=C\c1ccccc1 [Epalrestat] | 0.92 | 1.11 | 0.89 | 1.03
CCOC(=O)[C@H]1O[C@@H]1C(=O)N[C@@H](CC(C)C)C(=O)NCCC(C)C [Aloxistatin] | 0.853 | 0.91 | 0.817 | 0.78
Cc1c[nH]c(/C=C2\C(=O)Nc3ccccc32)c1CCC(=O)O | 0.91 | 0.936 | 0.874 | 0.784
CC(C)(C)NCC(O)COc1cccc2c1CCC(=O)N2 (stereo unspecified) [Carteolol HCl] | 0.876 | 1.16 | 0.838 | 1.14
CC(C)NCC(O)COc1cccc2ccccc12 (stereo unspecified) [Propranolol HCl] | 0.866 | 1.12 | 0.82 | 1.1
CC(C)(Cc1ccc2ccccc2c1)NC[C@@H](O)COc1cccc(Cl)c1C#N | 0.854 | 1.1 | 0.585 | 0.0354
NCc1c[nH]c(=S)n1[C@H]1CCc2c(F)cc(F)cc2C1 [Nepicastat (SYN-117) HCl] | 0.973 | 1.11 | 0.953 | 0.993
NC1=N[C@@](c2cccc(-c3cncnc3)c2)(c2ccnc(C(F)F)c2)c2cccc(F)c21 | 0.851 | 1.01 | 0.765 | 0.736
CCCc1cc2c(N3CCN(C4=NCC(C)(C)S4)CC3)ncnc2s1 [MI-2 (Menin-MLL Inhibitor)] | 0.919 | 0.869 | 0.747 | 0.665
CCOC(=O)c1cnc2ccc(-c3cncc(NS(=O)(=O)c4ccccc4)c3)cn12 | 0.176 | 0.171 | 0.183 | 0.108
O=C(c1ccccc1)c1ccc2nc(NC(=O)c3csc(C4CCN(c5ncnc6ccsc56)CC4)n3)[nH]c2c1 | 0.749 | 1.15 | 0.481 | 0.328
CC(C)OC(=O)C1=CN(C(=O)c2ccc(F)c(F)c2)CC(C)(C)c2c1[nH]c1ccccc21 | 0.991 | 1.05 | 0.865 | 0.965

SMILES | fractional viability [1] | fractional viability [2] | fractional viability [3] | fractional viability [4]
CCc1cccc(CC)c1NC(=O)N1Cc2[nH]nc(NC(=O)c3ccc(N4CCN(C)CC4)cc3)c2C1 | 0.538 | 0.711 | 0.359 | 0.462
CN1CCN(c2ccc(C(=O)Nc3n[nH]c4ccc(Cc5cc(F)cc(F)c5)cc34)c(NC3CCOCC3)c2)CC1 [Entrectinib (RXDX-101)] | 0.597 | 0.771 | 0.0511 | 0.0303
CO[C@@H](C(=O)N1Cc2[nH]nc(NC(=O)c3ccc(N4CCN(C)CC4)cc3)c2C1)c1ccccc1 | 0.503 | 0.521 | 0.486 | 0.427
OCc1ccc(O[C@@H]2O[C@H](CO)[C@@H](O)[C@H](O)[C@H]2O)cc1 [Gastrodin] | 0.926 | 1.16 | 0.853 | 1.06
COc1ccc(-c2nc3cc(C4=NNC(=O)CC4C)ccc3[nH]2)cc1 (stereo unspecified) [Pimobendan] | 1.1 | 1.05 | 0.55 | 0.472
CN1C(C(=O)Nc2ccccn2)=C(O)c2sc(Cl)cc2S1(=O)=O [Lornoxicam] | 1.04 | 1.22 | 0.894 | 0.996
Cc1cc(N2CCOCC2)cc2[nH]c(-c3c(NC[C@@H](O)c4cccc(Cl)c4)cc[nH]c3=O)nc12 | 0.488 | 0.845 | 0.35 | 0.472
C=C1C(=O)O[C@H]2[C@H]1CC/C(C)=C/CC[C@@]1(C)O[C@@H]21 [(-)-Parthenolide] | 0.336 | 0.595 | 0.0299 | 0.0264
C=C1C(=O)O[C@@H]2/C=C(\C)CC/C=C(\C)CC[C@@H]12 [Costunolide] | 0.946 | 1.05 | 0.226 | 0.249
CN(C)CCc1c[nH]c2ccc(CS(=O)(=O)N3CCCC3)cc12 [Almotriptan Malate] | 1.02 | 1.18 | 0.947 | 1.02
CC(C)(O)CC[C@@H](O)[C@](C)(O)[C@H]1CC[C@@]2(O)C3=CC(=O)[C@@H]4C[C@@H](O)[C@@H](O)C[C@]4(C)[C@H]3CC[C@]12C [20-Hydroxyecdysone] | 1.04 | 1.1 | 0.84 | 1.02
COc1cc(OC)c(C(=O)CCCN2CCCC2)c(OC)c1 [Buflomedil HCl] | 0.912 | 1.1 | 0.825 | 1.03
COc1cc2c(NC3CCN(CC4CCCCC4)CC3)nc(N3CCCN(C(C)C)CC3)nc2cc1OCCCN1CCCCC1 | 0.657 | 0.723 | 0.0227 | 0.00884
COc1cc2nc(N3CCN(C(=O)C4COc5ccccc5O4)CC3)nc(N)c2cc1OC (stereo unspecified) [Doxazosin Mesylate] | 1.18 | 1.11 | 1.07 | 0.931
COc1cc2nc(N3CCN(C(=O)C4CCCO4)CC3)nc(N)c2cc1OC (stereo unspecified) [Terazosin HCl] | 1.17 | 1.16 | 1.07 | 0.97
COc1cc2nc(N3CCCN(C)CC3)nc(NC3CCN(Cc4ccccc4)CC3)c2cc1OC | 0.474 | 0.548 | 0.0331 | 0.0181
COc1cc2nc(N3CCCC3)nc(NCCCCCN3CCCC3)c2cc1OC | 0.426 | 0.543 | 0.0312 | 0.0156
COC(=O)c1ccc2c(c1)[nH]c1ncnc(NCCCN3CCCCC3)c12 | 0.884 | 1.05 | 0.929 | 0.811
COc1cc(Nc2c(C#N)cnc3cc(OCCCN4CCN(C)CC4)c(OC)cc23)c(Cl)cc1Cl [Bosutinib (SKI-606)] | 0.41 | 0.574 | 0.138 | 0.111
